Source: PubChem BioAssay (NCI)
The panel holds about 79,000 compounds, 15% with a hit somewhere; the sample as a whole holds those more often. Rule as the data show it: active = growth inhibition above about 70%; inactive = the rest.

Key:
[1] = NCI Yeast Anticancer Drug Screen. Data for the rad50 strain (AID 155);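 also: 0% = growth of vehicle-only cultures of the same strain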; conditions: S. cerevisiae rad50 strain growth inhibition; at 50.0 µM; active compounds read high
How it was run: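 Yeast carrying a defined DNA repair defect were exposed to test compounds, and growth was compared with vehicle-treated controls to give percent inhibition.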

[2] = NCI Yeast Anticancer Drug Screen. Data for the mec2-1 strain (AID 157); conditions: S. cerevisiae mec2-1 strain, at 50.0 µM, active compounds read high
How it was run: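 Vehicle-treated cultures served as reference for growth inhibition of compound-exposed mec2-1 yeast.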

[3] = NCI Yeast Anticancer Drug Screen. Data for the sgs1 mgt1 strain (AID 161);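 also: 0% = growth of cultures given vehicle only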; conditions: S. cerevisiae sgs1 mgt1 strain, at 50.0 µM, active compounds read high
How it was run: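 Test agents were incubated with a DNA-repair-mutant yeast strain. Growth was then read and compared against vehicle-treated controls.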

[4] = NCI Yeast Anticancer Drug Screen. Data for the cln2 rad14 strain (AID 165);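 also: 0% = growth equal to vehicle treated cultures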; conditions: S. cerevisiae cln2 rad14 strain, at 50.0 µM, active compounds read high
How it was run: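 Each compound was tested on cln2 rad14 yeast. Inhibition of growth was calculated against vehicle-exposed controls.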

[5] = NCI Yeast Anticancer Drug Screen. Data for the bub3 strain (AID 167); conditions: S. cerevisiae bub3 mutant strain, at 50.0 µM, active compounds read high
How it was run: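 Compounds were applied to a genetically altered yeast strain carrying a cell-cycle control defect. Growth inhibition was scored against vehicle-treated controls.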

[6] = NCI Yeast Anticancer Drug Screen. Data for the mlh1 rad18 strain (AID 175); conditions: S. cerevisiae mlh1 rad18 strain growth inhibition; at 50.0 µM; active compounds read high
How it was run: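 Vehicle-treated cultures served as the reference for growth inhibition in a yeast strain carrying DNA damage repair alterations exposed to each compound.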

Measured: growth inhibition

C=C1C(=O)N2CCc3c([nH]c4ccccc34)[C@H]2C[C@@H]1CO
inactive: [1] 5.4% | [2] 2.4% | [3] 4.2% | [4] 5% | [5] 7.05% | [6] 10.8%

N/C(=N\O)C(=O)c1ccccc1
inactive: [1] 9.8% | [2] -12.8% | [3] -5.8% | [4] -5.3% | [5] 2.35% | [6] 3.95%

Cc1ccc(S(=O)(=O)N2CCC(N)=N2)cc1
inactive: [1] 4.8% | [2] -6.7% | [3] -3.75% | [4] -18.4% | [5] 0.45% | [6] -4.85%

CCOC(=O)C1=C(O)c2ccc(OC)cc2C(=O)C1=O
inactive: [1] -5.5% | [2] -10.5% | [3] 12.7% | [4] 2.05% | [5] -9% | [6] 0.3%

CC(=O)C(=C(c1ccccc1)c1ccccc1)c1ccccc1
inactive: [1] -51.4% | [2] -7.8% | [3] -32.9% | [4] -1.4% | [5] -46.6% | [6] 7.6%

COc1ccc(C2(C#N)CCCC2)cc1
inactive: [1] 5.8% | [2] 12.4% | [3] 0.95% | [4] -30.6% | [5] 0.7% | [6] 8.7%

COC(=O)c1nc2nnc(N)n2c(-c2ccc(Cl)cc2)c1C
inactive: [1] -6.3% | [2] 11.1% | [3] 7.25% | [4] -15.9% | [5] -4.35% | [6] 0.75%

COC(=O)/C=C(/N)CC(=O)OC
inactive: [1] 16.9% | [2] -25.4% | [3] -8.35% | [4] 10.9% | [5] -15.9% | [6] 1.75%

CCC1CN2CCc3cc(OC)c(OC)cc3C2CC1O (stereo not given)
inactive: [1] 1.3% | [2] 40.4% | [3] 20% | [4] -3.1% | [5] 44.4% | [6] 27.9%

C(=N[C@H]1CCCC[C@H]1N=Cc1ccc[nH]1)c1ccc[nH]1
inactive: [1] 14.8% | [2] -3.6% | [3] 8.75% | [4] 3.45% | [5] 13.9% | [6] 20.7%

CCCCCCCCCCCCSSC(=S)OC(C)C
inactive: [1] 46.7% | [2] 37.7% | [3] 45.5% | [4] 16.9% | [5] 43.6% | [6] 44.5%

COc1c2ccoc2nc2c(O)c3c(c(CC=C(C)C)c12)OCO3
inactive: [1] -6.65% | [2] -7% | [3] -4.7% | [4] 16.2% | [5] -4.9% | [6] -2.95%

OCC1COc2cc(Cl)c(Cl)cc2O1 (stereo not given)
inactive: [1] 47.8% | [2] 9.65% | [3] 33.3% | [4] 15% | [5] 36.9% | [6] 50.2%

CC1OC(OC2C(OC3C[C@@]4(C)C(C[C@H](O)[C@H]5[C@H](C6(C)CCC(C(C)(C)O)O6)CCC54C)[C@]4(C)CC[C@@H](O)C(C)(C)C34)OC(CO)C(O)C2O)C(O)C(O)C1O (stereo not given in full) (tested in a mixture with another compound)
inactive: [1] -7.6% | [2] -20.1% | [3] -3.45% | [4] -26.7% | [5] -8.5% | [6] -72.5%

C[Si](C)(COC(N)=O)Cc1ccccc1
inactive: [1] -28.1% | [2] -12.6% | [3] -15.5% | [4] -1.2% | [5] -10.6% | [6] -32%

O=C1c2ccccc2C(=O)c2c(Nc3ccc(Nc4cccc5c4C(=O)c4ccccc4C5=O)c4c3C(=O)c3ccccc3C4=O)cccc21
inactive: [1] -28.4% | [2] -39% | [3] 4.7% | [4] -3.2% | [5] -19.3% | [6] -26.8%

CCC(=O)Nc1cc(Cl)c(Cl)cc1C
inactive: [1] -8.7% | [2] -12.4% | [3] -13.5% | [4] -85.8% | [5] -27.2% | [6] -12%

CCOC(=O)C(C(=O)CC)=P(c1ccccc1)(c1ccccc1)c1ccccc1
inactive: [1] 3.35% | [2] 17.4% | [3] -20.1% | [4] -9.4% | [5] -9.9% | [6] 23.2%

CC#CCN(C(C)C)C(C)C
inactive: [1] 15.4% | [2] 8.3% | [3] -11.4% | [4] -34.5% | [5] -21.5% | [6] -27.1%

Cc1c(CO)[n+](=O)c2ccccc2n1[O-]
inactive: [1] 30.4% | [2] 12.6% | [3] 0.45% | [4] -22.6% | [5] 3.4% | [6] 21.7%

O=C1c2ccccc2-c2ccc(I)cc21
inactive: [1] 5.15% | [2] -1.7% | [3] 2.25% | [4] -17.6% | [5] 8.45% | [6] 26.2%

C=CCOC/C=C\CCOCC/C=C/COCC=C (tested in a mixture with another compound)
inactive: [1] 5% | [2] 1.3% | [3] 6.25% | [4] -13.6% | [5] 2.45% | [6] 2.35%

CCc1nc(N)nc(N)c1-c1ccc(NCCN)c(N)c1
inactive: [1] 3.4% | [2] 6.35% | [3] 5.15% | [4] -6.05% | [5] 12.2% | [6] 8.5%

Cc1cc(O)c(C(c2ccc(C#N)cc2)c2c(O)cc(C)[nH]c2=O)c(=O)[nH]1
inactive: [1] -1.05% | [2] -31.9% | [3] 1.95% | [4] -6.2% | [5] 4.6% | [6] -6.35%

COC(=O)C(CNc1ccc(S(N)(=O)=O)cc1)=[N+]=[N-]
inactive: [1] 7.4% | [2] 13.3% | [3] 0.95% | [4] -12.8% | [5] 6.25% | [6] 11.2%

COc1ccc2nc(-c3ccccc3)cc(N=[N+]=[N-])c2c1
inactive: [1] 1.9% | [2] -0.85% | [3] -12.7% | [4] -5.35% | [5] -23.1% | [6] -12%

O=C(/C=C/c1ccc(O)cc1)OCC1OC(Oc2cc(O)c3c(c2)OC(c2ccc(O)cc2)CC3=O)C(O)C(O)C1O (stereo not given)
inactive: [1] 9.35% | [2] -7.45% | [3] 9.6% | [4] -16.1% | [5] 14.3% | [6] 5.1%

CCCCCc1c2c(c(CCCCC)c3c1-c1cccc4cccc-3c14)-c1ccc(C)cc1C2
inactive: [1] -29.7% | [2] -9.95% | [3] -30.9% | [4] -18.1% | [5] -0.3% | [6] -19.4%

COc1ccc(C(N)C(=O)O)cc1 (stereo not given)
inactive: [1] -17.4% | [2] -9.4% | [3] -6.8% | [4] -21.6% | [5] -12.5% | [6] -10.9%

CN(C)CCNC(=O)c1cccc(N(C)C(=O)c2ccccc2)c1[N+](=O)[O-]
inactive: [1] 6.65% | [2] -9.45% | [3] 6.5% | [4] 17.6% | [5] 7.05% | [6] 3.15%

COc1ccc(-c2c3c(n(C4OC(COC(C)=O)C(OC(C)=O)C(OC(C)=O)C4OC(C)=O)c(=S)c2C#N)CCC3)cc1 (stereo not given)
inactive: [1] 28.8% | [2] 35% | [3] 43.3% | [4] 32% | [5] 46.8% | [6] 20.9%

CN(C)S(=O)(=O)c1c(N)ncn1C
inactive: [1] 12.7% | [2] 6.85% | [3] -9.1% | [4] 7.25% | [5] 9.65% | [6] 5%

O=C(CNC(=O)c1ccccc1)Nc1ccc([N+](=O)[O-])cc1
inactive: [1] 15.2% | [2] -0.65% | [3] -1.5% | [4] 26.8% | [5] 22.6% | [6] 5.7%

CCOC1CN=C(Nc2cccc3ccccc23)S1 (stereo not given)
inactive: [1] -51.6% | [2] -33.3% | [3] -27.9% | [4] -2.65% | [5] -34.4% | [6] -29.8%

O=C1c2ccccc2C(=O)N1CC#CCN1C(=O)c2ccccc2C1=O
inactive: [1] -6.95% | [2] -31.8% | [3] 19.6% | [4] -5.05% | [5] -2.65% | [6] -5.75%

CCCS(=O)(=O)N1CCCC1
inactive: [1] -1.25% | [2] -15.8% | [3] -2.1% | [4] -34.5% | [5] -24.4% | [6] -19.4%

CCCCCN(CCOC(=O)c1ccc([N+](=O)[O-])cc1)CCOC(=O)c1ccc([N+](=O)[O-])cc1
inactive: [1] 7.5% | [2] 4.7% | [3] 7.25% | [4] 7.8% | [5] -2.6% | [6] 7.45%

CC(C)(OC(=O)Nc1ccccc1)c1ccc([N+](=O)[O-])cc1
inactive: [1] -5% | [2] 9.1% | [3] 13.2% | [4] -25.5% | [5] -22.7% | [6] -4.45%

CCc1ccc(OC/C=C(\C)CCC2OC2(C)CC)cc1 (stereo not given)
inactive: [1] -4.15% | [2] 4.5% | [3] 19.8% | [4] 4% | [5] 32% | [6] -2.8%

CCOC(=O)C(Cc1ccccc1)NC(=O)c1[nH]cnc1/N=N/N(C)C (stereo not given)
inactive: [1] 44% | [2] -44% | [3] -29.4% | [4] -2.05% | [5] 2.8% | [6] -22.3%
